Test results from PubChem BioAssay (NCATS).
“And” between values parts separate entries of the source, which are not always exact repeats. Equal entries are not always repeated. Inconclusive results are not listed. A call without a number means that no potency is given here. The source made the active and inactive calls. Unless noted, calls come from the whole dose curve; as a rule, active = well fitted curve in the direction sought with a large enough effect; inconclusive = small, poorly fitted or top-dose-only effect, or another doubt; inactive = no such curve, though single readings can be large; an effect the other way counts as inactive or inconclusive.

Columns and labels:
[1] = target: Peroxisome proliferator-activated receptor gamma (Homo sapiens) (UniProt P37231); assay: qHTS assay for small molecule antagonists of peroxisome proliferator-activated receptor gamma signaling (AID 588537; active = well fitted inhibition curve with a large enough effect in the signal ratio, with a control signal flat, not every such curve was filed as active; the % refers to the signal ratio;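 note: reporter cells co-stimulated with 50 nM rosiglitazone agonist during compound treatment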)
Procedure, shortened: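 PPAR-gamma-UAS-bla HEK293 cells (3000/well, 1% charcoal/dextran-stripped FBS) were preincubated 6-6.5 h at 37 C, given titrated compounds, then stimulated with 50 nM rosiglitazone for 16 h. Beta-lactamase activity was read with CCF4 dye; IC50 came from Hill fits.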

[2] = target: Vitamin D3 receptor (Homo sapiens) (UniProt P11473); assay: qHTS assay for small molecule antagonists of vitamin D receptor signaling (AID 588541; calls by dose curve;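 note: receptor activated by calcitriol during compound treatment; series mostly up to about 77 µM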)
Procedure, shortened: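 VDR-UAS-bla HEK293T cells (2000/well, 2% charcoal-stripped FBS) were treated with titrated compounds plus 1-alpha,25-dihydroxyvitamin D3 (50 nM or 3 nM final) for 16 h at 37 C. CCF4 beta-lactamase fluorescence was read; Hill fits gave IC50.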

[3] = qHTS assay for small molecule agonists of retinoid X receptor alpha signaling (AID 588544); conditions: HEK293T RXRa-UAS-bla, beta-lactamase reporter, 18 h; 530 nm emission
[4] = target: Thyroid hormone receptor beta (Homo sapiens) (UniProt P10828); assay: qHTS assay for small molecule agonists of thyroid hormone receptor beta signaling (AID 588545; calls by dose curve)
Procedure, shortened: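 Agonist activity was read as beta-lactamase CCF4 fluorescence (405 ex, 460/530 em), scaled between DMSO (0%) and 10 nM T3 (100%), then Hill-fitted for EC50 and efficacy. HEK 293 TR-UAS-bla cells in 2% charcoal/dextran FBS medium were exposed 18 h at 37 C.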

[5] = qHTS assay for small molecule antagonists of retinoid X receptor alpha signaling (AID 588546; active = well fitted inhibition curve with a large enough effect in the signal ratio, with a control signal flat, not every such curve was filed as active; the % refers to the signal ratio;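 note: cells stimulated with 9-cis-retinoic acid as agonist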); conditions: HEK293T RXRa-UAS-bla, beta-lactamase ratio, antagonist mode; measured here: W530 green channel, cytotoxicity proxy
Procedure, shortened: (§1)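 Beta-lactamase reporter inhibition, read as CCF4 fluorescence ratio (ex 405, em 460/530 nm) after 2 h at RT. HEK293T UAS-bla cells, 2500/well, were stimulated with 9-cis-RA at 500 or 100 nM final alongside test compound for 18 h at 37 C.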

[6] = target: Retinoic acid receptor RXR-alpha (Homo sapiens) (UniProt P19793); assay: as above; conditions: HEK293T RXRa-UAS-bla, beta-lactamase ratio, antagonist mode
Procedure, shortened: as §1

[7] = target: Thyroid hormone receptor beta (Homo sapiens) (UniProt P10828); assay: qHTS assay for small molecule antagonists of thyroid hormone receptor beta signaling (AID 588547; active = well fitted inhibition curve with a large enough effect in the signal ratio, with a control signal flat, not every such curve was filed as active; the % refers to the signal ratio;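 note: cells stimulated with 0.4 nM T3 agonist during compound exposure; series mostly up to about 77 µM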); conditions: TR-UAS-bla HEK293, beta-lactamase ratio, antagonist mode, 18 h
Procedure, shortened: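 TR-UAS-bla GripTite HEK293 cells in 2% charcoal/dextran FBS medium were preincubated 4 h at 37 C, given compound (0.59 nM to 92 uM) plus 0.4 nM T3 (final) for 18 h, then CCF4 for 2 h at RT; Hill fit gave IC50.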

[8] = target: Voltage-gated inwardly rectifying potassium channel KCNH2 (Homo sapiens) (UniProt Q12809); assay: qHTS Assay for Small Molecule Inhibitors of the Human hERG Channel Activity (AID 588834);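 note: lower thallium flux fluorescence means stronger hERG block; nearly all actives have a fitted effect of over 50% in size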; note: potency is the fitted concentration of half-maximal effect
Procedure, shortened: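 Kinetic FDSS fluorescence; U2OS + hERG BacMam (~100 virus particles/cell); FluxOR Tl+ flux; ~10 min cpd; AC50 (Hill).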

[9] = target: Luciferin 4-monooxygenase (Photinus pyralis) (UniProt P08659); assay: Biochemical firefly luciferase enzyme assay for NPC (AID 624030); note: nearly all actives have a fitted effect of over 70% in size; note: potency is the fitted concentration of half-maximal effect
Procedure, shortened: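 Counter-screen for direct inhibition of the luciferase enzyme by approved-drug library compounds, run at 10 nM enzyme in 50 mM Tris acetate (final). Luminescence was read within 5 min of enzyme-buffer addition and normalized to PTC124 versus DMSO (0%).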

[10] = S16 Schwann cell viability assay (CellTiter-Glo assay) (AID 624031); note: nearly all actives have a fitted effect of over 70% in size; note: potency is the fitted concentration of half-maximal effect
Procedure, shortened: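 Counter-screen for cytotoxicity: parental S16 rat Schwann cells lacking the PMP22 reporters, treated 24 h with compound, viability from cellular ATP by CellTiter-Glo luminescence, normalized to DMSO (0%) and no-cell wells.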

Chain of Luciferin 4-monooxygenase (Photinus pyralis) (P08659 whole entry, looked up): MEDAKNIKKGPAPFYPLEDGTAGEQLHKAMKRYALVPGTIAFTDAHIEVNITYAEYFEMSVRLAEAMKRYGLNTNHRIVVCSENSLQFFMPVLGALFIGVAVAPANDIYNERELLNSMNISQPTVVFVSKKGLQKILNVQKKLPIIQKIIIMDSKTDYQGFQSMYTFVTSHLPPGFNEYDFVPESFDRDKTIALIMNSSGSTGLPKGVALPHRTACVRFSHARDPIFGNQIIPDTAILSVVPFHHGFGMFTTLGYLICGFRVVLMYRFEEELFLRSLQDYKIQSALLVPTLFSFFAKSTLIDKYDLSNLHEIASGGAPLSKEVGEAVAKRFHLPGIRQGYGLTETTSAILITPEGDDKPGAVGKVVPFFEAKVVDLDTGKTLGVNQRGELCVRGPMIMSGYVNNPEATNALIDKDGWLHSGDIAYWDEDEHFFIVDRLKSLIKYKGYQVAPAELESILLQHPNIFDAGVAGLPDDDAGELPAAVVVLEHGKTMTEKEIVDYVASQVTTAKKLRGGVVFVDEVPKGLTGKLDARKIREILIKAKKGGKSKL
Chain of Voltage-gated inwardly rectifying potassium channel KCNH2 (Homo sapiens) (Q12809 whole entry, looked up): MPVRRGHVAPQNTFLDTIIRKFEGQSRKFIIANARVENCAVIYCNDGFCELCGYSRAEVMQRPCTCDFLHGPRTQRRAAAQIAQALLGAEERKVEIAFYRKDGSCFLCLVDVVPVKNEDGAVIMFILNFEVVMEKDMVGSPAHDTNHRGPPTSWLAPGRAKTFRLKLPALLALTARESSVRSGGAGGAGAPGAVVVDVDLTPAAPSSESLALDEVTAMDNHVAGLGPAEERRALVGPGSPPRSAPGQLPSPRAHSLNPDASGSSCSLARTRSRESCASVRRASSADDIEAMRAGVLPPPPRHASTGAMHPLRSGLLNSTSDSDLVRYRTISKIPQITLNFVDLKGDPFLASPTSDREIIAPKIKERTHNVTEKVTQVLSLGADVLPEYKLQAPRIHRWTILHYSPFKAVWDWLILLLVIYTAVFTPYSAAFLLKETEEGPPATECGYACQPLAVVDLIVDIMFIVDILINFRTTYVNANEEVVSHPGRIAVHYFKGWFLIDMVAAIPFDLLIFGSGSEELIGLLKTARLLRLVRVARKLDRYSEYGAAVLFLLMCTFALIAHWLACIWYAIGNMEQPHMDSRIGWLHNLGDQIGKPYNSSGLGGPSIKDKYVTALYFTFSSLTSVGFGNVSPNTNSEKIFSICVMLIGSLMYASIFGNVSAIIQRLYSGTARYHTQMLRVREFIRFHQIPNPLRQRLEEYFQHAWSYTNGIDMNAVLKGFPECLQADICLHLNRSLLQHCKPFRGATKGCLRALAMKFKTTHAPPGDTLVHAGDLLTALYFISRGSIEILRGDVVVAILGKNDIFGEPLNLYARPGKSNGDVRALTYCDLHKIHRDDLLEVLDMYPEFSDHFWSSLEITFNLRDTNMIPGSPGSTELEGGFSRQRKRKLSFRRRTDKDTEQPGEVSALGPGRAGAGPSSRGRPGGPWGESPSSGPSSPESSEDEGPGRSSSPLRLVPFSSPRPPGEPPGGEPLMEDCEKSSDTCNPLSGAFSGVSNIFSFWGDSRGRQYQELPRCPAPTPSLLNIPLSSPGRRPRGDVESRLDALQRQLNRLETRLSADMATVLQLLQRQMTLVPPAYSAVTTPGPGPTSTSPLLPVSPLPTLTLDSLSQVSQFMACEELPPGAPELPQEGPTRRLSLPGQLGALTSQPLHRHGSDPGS
Chain of Vitamin D3 receptor (Homo sapiens) (P11473 whole entry, looked up): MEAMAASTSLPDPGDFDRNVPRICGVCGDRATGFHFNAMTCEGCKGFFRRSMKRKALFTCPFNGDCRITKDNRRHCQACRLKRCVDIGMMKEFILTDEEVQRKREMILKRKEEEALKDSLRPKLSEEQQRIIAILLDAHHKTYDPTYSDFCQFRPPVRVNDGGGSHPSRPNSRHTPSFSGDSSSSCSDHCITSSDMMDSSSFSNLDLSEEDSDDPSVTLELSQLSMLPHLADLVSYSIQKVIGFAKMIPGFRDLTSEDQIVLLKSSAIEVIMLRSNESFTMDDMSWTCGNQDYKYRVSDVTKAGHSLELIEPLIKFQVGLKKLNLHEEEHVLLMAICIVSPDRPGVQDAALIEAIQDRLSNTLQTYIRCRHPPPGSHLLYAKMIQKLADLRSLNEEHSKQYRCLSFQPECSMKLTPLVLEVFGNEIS
Chain of Retinoic acid receptor RXR-alpha (Homo sapiens) (P19793 whole entry, looked up): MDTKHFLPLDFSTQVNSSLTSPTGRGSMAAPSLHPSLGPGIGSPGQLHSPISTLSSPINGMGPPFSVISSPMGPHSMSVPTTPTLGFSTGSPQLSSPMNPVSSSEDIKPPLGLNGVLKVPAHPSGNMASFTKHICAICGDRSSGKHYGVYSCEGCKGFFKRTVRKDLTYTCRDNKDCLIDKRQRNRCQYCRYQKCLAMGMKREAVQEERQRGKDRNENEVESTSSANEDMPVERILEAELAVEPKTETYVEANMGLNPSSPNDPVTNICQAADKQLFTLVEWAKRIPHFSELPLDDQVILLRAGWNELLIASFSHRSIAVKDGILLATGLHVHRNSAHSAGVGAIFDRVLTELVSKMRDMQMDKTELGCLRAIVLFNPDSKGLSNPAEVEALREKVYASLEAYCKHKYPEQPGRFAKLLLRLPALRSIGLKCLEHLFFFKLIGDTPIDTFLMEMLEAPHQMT
Chain of Thyroid hormone receptor beta (Homo sapiens) (P10828 whole entry, looked up): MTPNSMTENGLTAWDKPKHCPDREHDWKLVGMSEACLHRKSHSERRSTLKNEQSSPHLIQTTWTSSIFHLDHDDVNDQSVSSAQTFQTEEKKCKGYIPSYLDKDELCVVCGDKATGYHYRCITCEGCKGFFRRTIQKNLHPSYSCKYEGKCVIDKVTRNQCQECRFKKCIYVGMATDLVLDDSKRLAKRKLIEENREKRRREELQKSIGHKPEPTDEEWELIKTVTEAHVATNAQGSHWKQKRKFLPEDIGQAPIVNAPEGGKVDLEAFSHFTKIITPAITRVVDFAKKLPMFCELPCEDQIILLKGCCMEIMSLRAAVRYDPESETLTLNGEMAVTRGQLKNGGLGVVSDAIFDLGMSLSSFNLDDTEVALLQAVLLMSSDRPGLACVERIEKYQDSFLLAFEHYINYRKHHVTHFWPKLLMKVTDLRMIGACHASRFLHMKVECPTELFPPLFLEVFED
Chain of Peroxisome proliferator-activated receptor gamma (Homo sapiens) (P37231 whole entry, looked up): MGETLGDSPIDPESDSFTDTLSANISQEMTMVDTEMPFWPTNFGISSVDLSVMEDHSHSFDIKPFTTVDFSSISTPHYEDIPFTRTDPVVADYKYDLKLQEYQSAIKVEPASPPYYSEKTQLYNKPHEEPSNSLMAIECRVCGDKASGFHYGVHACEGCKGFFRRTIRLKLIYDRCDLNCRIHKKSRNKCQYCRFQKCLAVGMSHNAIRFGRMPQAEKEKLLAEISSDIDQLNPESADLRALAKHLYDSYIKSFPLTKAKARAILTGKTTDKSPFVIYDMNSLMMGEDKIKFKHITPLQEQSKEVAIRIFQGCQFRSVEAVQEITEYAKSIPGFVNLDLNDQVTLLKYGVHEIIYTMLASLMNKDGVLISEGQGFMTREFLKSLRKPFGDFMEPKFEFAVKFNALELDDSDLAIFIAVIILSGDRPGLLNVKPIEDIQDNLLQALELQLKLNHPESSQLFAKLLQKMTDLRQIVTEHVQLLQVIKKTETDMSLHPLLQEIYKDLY

N[C@@H](Cc1ccc(O)c(O)c1)C(=O)O
Potency [1]: inactive
outcome [2]: inactive
max response [3]: -21.2%
outcome [4]: inactive
max response [5]: -19.3%
max response [6]: 0.985% (inactive)
activity change % (negative = inhibition) [7]: -11.9% (inactive)

CCCCS(=N)(=O)CCC(N)C(=O)O (stereo unspecified)
Potency [8]: inactive

Cc1noc(NS(=O)(=O)c2ccc(N)cc2)c1C
Potency [1]: inactive
max response [3]: 3.43%
outcome [4]: inactive
max response [5]: 9.97% and -11.9%
max response [6]: 10.6% (inactive) and -8.28% (inactive)
Potency [8]: inactive
Potency [9]: inactive
Potency [10]: inactive

Cc1nnc(NS(=O)(=O)c2ccc(N)cc2)s1
outcome [2]: inactive
max response [3]: -10.5%
outcome [4]: inactive
max response [5]: -2.81%
max response [6]: -2.27% (inactive)
activity change % (negative = inhibition) [7]: -6.41% (inactive)
Potency [8]: inactive
Potency [9]: inactive
Potency [10]: inactive

CCC(=O)O[C@]1(C(=O)CCl)[C@@H](C)C[C@H]2[C@@H]3CCC4=CC(=O)C=C[C@]4(C)[C@@]3(F)[C@@H](O)C[C@@]21C
Potency [8]: inactive

N=C(N)c1ccc(OCCCCCOc2ccc(C(=N)N)cc2)cc1
outcome [2]: inactive
max response [3]: 18.8%
outcome [4]: inactive
activity change % (negative = inhibition) [7]: -26.1% (inactive)
Potency [9]: inactive
Potency [10]: inactive

CC(C)OC(=O)C(C(=O)OC(C)C)=C1SC=CS1
Potency [8]: inactive
Potency [9]: inactive
Potency [10]: inactive

CCN(C)C(=O)Oc1cccc([C@H](C)N(C)C)c1
Potency [8]: inactive
Potency [9]: inactive
Potency [10]: inactive

CC(N)C12CC3CC(CC(C3)C1)C2 (stereo unspecified)
Potency [8]: inactive
Potency [9]: inactive
Potency [10]: inactive

CCOC(=O)c1ccc(C#Cc2ccc3c(c2)C(C)(C)CCS3)nc1
Potency [8]: 8.91 µM (active)
Potency [9]: inactive
Potency [10]: inactive

N[C@@H](C(=O)N[C@@H]1C(=O)N2C(C(=O)O)=C(Cl)CS[C@H]12)c1ccccc1
Potency [8]: inactive
Potency [9]: inactive
Potency [10]: inactive

COc1c(N2CCNC(C)C2)c(F)cc2c(=O)c(C(=O)O)cn(C3CC3)c12 (stereo unspecified)
Potency [8]: inactive
Potency [9]: inactive
Potency [10]: inactive

CC(C)(C#N)c1cc(Cn2cncn2)cc(C(C)(C)C#N)c1
Potency [8]: inactive
Potency [9]: inactive
Potency [10]: inactive

O=NN(CCCl)C(=O)NC1CCCCC1
Potency [8]: inactive
Potency [9]: inactive
Potency [10]: inactive

Cn1nnc2c(C(N)=O)ncn2c1=O
Potency [8]: inactive
Potency [9]: inactive
Potency [10]: inactive

O=C(O)CCn1c2c(c3ccccc31)C[C@H](NS(=O)(=O)c1ccc(F)cc1)CC2
Potency [8]: inactive
Potency [9]: inactive
Potency [10]: inactive

Nc1ccc(S(=O)(=O)Nc2ccccn2)cc1
Potency [8]: inactive
Potency [9]: inactive
Potency [10]: inactive

COC(=O)Nc1nc2ccc(C(=O)c3ccccc3)cc2[nH]1
Potency [8]: inactive
Potency [9]: inactive
Potency [10]: inactive

CCCN[C@H]1CCc2nc(N)sc2C1
Potency [8]: inactive
Potency [9]: inactive
Potency [10]: inactive

CC(C)Cn1cnc2c(N)nc3ccccc3c21
Potency [8]: inactive
Potency [9]: inactive
Potency [10]: inactive

C[C@@H](NCCCc1cccc(C(F)(F)F)c1)c1cccc2ccccc12
Potency [8]: 11.2 µM (active)
Potency [9]: inactive
Potency [10]: 12.8 µM (active)

CN1CCN(c2c(F)cc3c(=O)c(C(=O)O)cn4c3c2OCN4C)CC1
Potency [8]: inactive
Potency [9]: inactive
Potency [10]: inactive

CCOCC(O)COc1ccc(NC(=O)CC[S+](C)C)cc1 (stereo unspecified)
Potency [8]: inactive
Potency [9]: inactive
Potency [10]: inactive

O=c1cc(O)c(Cl)c[nH]1
Potency [8]: inactive
Potency [9]: inactive
Potency [10]: inactive

CC(C)NCC(O)c1ccc(NS(C)(=O)=O)cc1 (stereo unspecified)
Potency [9]: inactive
Potency [10]: inactive

CC[C@H](NC(C)C)[C@H](O)c1ccc(O)c2[nH]c(=O)ccc12
Potency [8]: inactive
Potency [9]: inactive
Potency [10]: inactive

NC(=O)N1c2ccccc2CC(=O)c2ccccc21
Potency [8]: inactive
Potency [9]: inactive
Potency [10]: inactive

COC(=O)Nc1nc2ccc(Sc3ccccc3)cc2[nH]1
Potency [8]: inactive
Potency [9]: inactive
Potency [10]: inactive

CC(C)(Sc1cc(C(C)(C)C)c(O)c(C(C)(C)C)c1)Sc1cc(C(C)(C)C)c(O)c(C(C)(C)C)c1
Potency [8]: inactive
Potency [9]: inactive
Potency [10]: inactive

COc1ncnc(NS(=O)(=O)c2ccc(N)cc2)c1OC
Potency [8]: inactive
Potency [9]: inactive
Potency [10]: inactive

CCCCOc1ccc(CC(=O)NO)cc1
Potency [8]: inactive
Potency [9]: inactive
Potency [10]: inactive

CCn1cc(C(=O)O)c(=O)c2cc(F)c(N3CCNCC3)nc21
Potency [8]: inactive
Potency [9]: inactive
Potency [10]: inactive

COc1ccc(-c2ccc3cc(C(=O)O)ccc3c2)cc1C12CC3CC(CC(C3)C1)C2
Potency [8]: inactive
Potency [9]: inactive
Potency [10]: inactive

O=c1oc2c(O)c(O)cc3c(=O)oc4c(O)c(O)cc1c4c23
Potency [8]: inactive
Potency [9]: 36.1 µM (active)
Potency [10]: inactive

CCn1cc(C(=O)O)c(=O)c2cc(F)c(N3CCNCC3)cc21
Potency [8]: inactive
Potency [9]: inactive
Potency [10]: inactive

CCOC(=O)c1ccc(OC(=O)CCCCCN=C(N)N)cc1
Potency [8]: inactive
Potency [9]: inactive
Potency [10]: inactive

COc1cc(NS(=O)(=O)c2ccc(N)cc2)nc(OC)n1
Potency [8]: inactive
Potency [9]: inactive
Potency [10]: inactive

CNS(=O)(=O)Cc1ccc2[nH]cc(CCN(C)C)c2c1
Potency [8]: inactive
Potency [9]: inactive
Potency [10]: inactive

O=P(O)(O)C(O)(Cc1cccnc1)P(=O)(O)O
Potency [8]: inactive
Potency [9]: inactive
Potency [10]: inactive

Nc1[nH]c(=O)ncc1F
Potency [8]: inactive
Potency [9]: inactive
Potency [10]: inactive

CN(CCOc1ccc(CC2SC(=O)NC2=O)cc1)c1ccccn1 (stereo unspecified)
Potency [8]: inactive

CCc1c2c(nc3ccc(OC(=O)N4CCC(N5CCCCC5)CC4)cc13)-c1cc3c(c(=O)n1C2)COC(=O)[C@]3(O)CC
Potency [8]: inactive
